# From the supplement of paper PMC6555819
# System: VDR:RXRa (NR concentration 270 nM, RXRa partner concentration 90 nM)
# Test: PBM binding z-score (relative to random genomic background probes); higher = stronger binding; sequences stand for … in GC…GCGATTGACAGCGTAGAATGAAGG
# Description: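 Protein-binding microarray (Agilent 4x180K custom design, double-stranded 60-nt probes: 5' GC cap, 34-nt variable region, 24-nt constant primer region; full probe sequence given). Purified or IVT nuclear receptor:RXRα heterodimers (3:1 NR:RXRα, mostly 270:90 nM) or homodimers were incubated for 1 h in PBS with 2% milk and no ligand, then detected with Alexa488 antibodies. Fluorescence from o1-orientation probes (~5 replicates averaged) was converted to z-scores against 500 random hg19 background probes. Variable regions are seed direct-repeat (DR0–DR5) sites, all their single-nucleotide variants and half-site ablations.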
row,Sequence,PBM binding z-score
1,TCGAGTAGGTTACAGGGGCATTCAGGGATGAAGA,1.67
2,TATTGTAGATCAAAGGTTAAGAAAGCCGAAGCCT,1.54
3,ATATGTAGGTTATCGGGTCATTCATTTTGCGCAT,3.52
4,CCTTACGGGCCACGAGGTTATAGCACGACGAGCG,0.504
5,TCTAGTAGGTTACGGGGGCATTCAGGGATGAAGA,4.39
6,TCGAGTAGGTTACGGGGGCATTGAGGGATGAAGA,3.66
7,CCTACTGGGCCAAAGGTCTTTGATTCCAATGCTC,-0.283
8,CCTCCAAGGTCATAGGAGGTCAGTGAAGACAGAT,6.6
9,CCTAGTTGGTCAGGAGGTCCCACACCGGATATGA,0.0687
10,CGAACTAGGTCAAAGGCCAGTGAAAGGCGACGTA,1.74
11,CAAACTAGGTCACAGAGGACAAAGTCCGTGCGTA,6.52
12,CCTACTGGGCAAAAAAGGTCATTGATGCCGATAA,4.36
13,TAGCCTAGGTCAGATCGGGGCAGTATACGCTATA,1.56
14,GCTTCCGGGTCAAAGGTTATAGCATGAATAGAAT,5.69
15,TAGCCTAGGTCATAGGCCAGTATACCACGCGAAC,1.74
16,AGTCAAAATTCACTAGGTAACGTAAGATTCAGCT,0.0665
17,GGAACGAGGGCATTCGAGTTGATAGCATGGCGAT,3.76
18,ATCCAAAGGTCGAGGTGAGTATAGAGAAAGGGAA,3.05
19,TGAATGACGTTAAAGATCAGGGAACGTGGCGTCG,-0.237
20,CCAAGTAGGTTACGAGGGGGCATTCAGTGCGAAT,5.54

row,Sequence,PBM binding z-score
1,TCGAGTAGGTTACGGGGGCAGTCAGGGATGAAGA,2.8
2,CCTACTGGGCCATCAGGTGATTGATATCAACGTT,-0.317
3,CCGAGTAGGTTACGAGGGGGCATTAAGTGCGAAT,5.39
4,AGTCAAAGTTCACGAGGTAACGTAAGATTCAGCT,4.94
5,CCTACTGGGCCAATGTCATTGATCAGTCAAAGCA,-0.366
6,ATTTGTAGGTTATCGGGTCATTCAGTTTGCGCAT,5.57
7,ATACCAAGGTGATCGTGAGTTCGTTGATACTAAC,4.08
8,CAAACTAGGTCACAGAGGTCAACGTCCGTGCGTA,7.74
9,CGAACTAGGTCACCAGGACAGTGATGAGGTTGGA,2.17
10,CGAACTAGGTCAAAGGACGGTGAAAGGCGACGTA,1.12
11,AGTCAAAGTTCAGGACGAGATAACGTAAAGCACG,2.19
12,CGTCAAAGTTCAAGGTTACGTAACAGAAAGCAGC,4.31
13,TCGAGTAGGTTAGGGGGGCATTCAGGGATGAAGA,3.91
14,GCTGCTAGGTCGACTGATGGTCAGCTAAAGCTCG,-0.493
15,TCATATAGGTAATAAAGGTGAAAGTCGGCATCTA,1.42
16,GATAAAGGGTCAGCTAGAGGCCAGAGTATGGAAA,3.73
17,CAAACTAGGTCAAGGTCAAATTCGGTTTGTGCCA,5.06
18,ATCGGAAGGTCGAGGTGAGTATAGAGAAAGGGAA,1.31
19,TTACCAAAGTGAAAGGTCGTTGATGCACGCCTTG,1.86
20,ATATGTATGTTAGGGTCATTCAGAAAGTAGGGAA,4.38
